Pol beta inh – DNA polymerase beta (human) inhibition; Potency, µM (doses to about 114 µM), most hits filed as inhibitors; 1.3% of 340,000 active; Pol beta primer extension/strand displacement, fluorescence kinetic; P06746
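Kinetic readout of DNA synthesis with strand displacement by Pol beta. Compound and 10 nM enzyme sit 15 min at room temperature; 50 nM substrate starts the reaction, read immediately and at 10 min.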
Pol kappa inh – DNA polymerase kappa (human) inhibition. Q9UBT6. purified Pol kappa, fluorescent DNA synthesis assay, 10 min. Potency, µM (highest dose often 107 µM), actives largely listed as inhibitors. 0.53% of 400,000 active. AID 588579
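10 nM Pol kappa preincubated 15 min at room temperature with compounds, then reaction started with substrate at 50 nM final. Fluorescence read kinetically at 0 and 10 min; buffer-only wells served as negative control.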
Pol eta inh – DNA polymerase eta (human) inhibition | Q9Y253 | recombinant Pol eta, fluorescent DNA replication assay | Potency, µM (highest dose often 114 µM), usual class: inhibitors | 1.2% of 390,000 active
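Pol eta (10 nM) was preincubated with compounds for 15 min at room temperature, after which fluorescent replication substrate (50 nM final) was added to start the reaction. Fluorescence was read kinetically at 0 and 10 min.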
POLI inh – blocks human DNA polymerase iota activity | 1% of 390,000 active | Potency, µM (highest dose often 115 µM), hits mostly inhibitors | Pol iota fluorescent replication assay, 10 min | AID 588590
Target sequence (Q9UNA4 whole entry, looked up): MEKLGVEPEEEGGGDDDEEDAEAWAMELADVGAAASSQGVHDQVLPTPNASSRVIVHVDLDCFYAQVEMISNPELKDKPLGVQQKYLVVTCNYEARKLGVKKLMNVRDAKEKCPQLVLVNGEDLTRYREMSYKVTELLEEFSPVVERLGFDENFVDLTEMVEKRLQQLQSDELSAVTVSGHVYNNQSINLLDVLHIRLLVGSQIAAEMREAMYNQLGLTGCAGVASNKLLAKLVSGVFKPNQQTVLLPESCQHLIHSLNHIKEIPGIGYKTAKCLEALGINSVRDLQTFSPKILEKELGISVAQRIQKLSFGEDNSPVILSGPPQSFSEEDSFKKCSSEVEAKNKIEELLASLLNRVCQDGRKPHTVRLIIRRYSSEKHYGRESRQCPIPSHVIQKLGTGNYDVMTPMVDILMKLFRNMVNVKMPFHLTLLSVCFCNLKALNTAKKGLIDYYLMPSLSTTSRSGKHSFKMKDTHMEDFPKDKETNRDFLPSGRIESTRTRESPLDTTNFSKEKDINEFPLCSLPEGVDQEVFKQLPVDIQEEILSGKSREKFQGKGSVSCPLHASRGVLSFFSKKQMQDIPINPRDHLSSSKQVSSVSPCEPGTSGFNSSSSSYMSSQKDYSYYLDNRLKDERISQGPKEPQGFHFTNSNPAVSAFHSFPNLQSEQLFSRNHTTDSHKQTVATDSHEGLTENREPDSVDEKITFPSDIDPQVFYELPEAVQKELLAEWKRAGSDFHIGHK
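Fluorescent replication assay read twice, at 0 min and 10 min after adding 50 nM (final) substrate. Enzyme (10 nM) and compounds were first incubated 15 min at room temperature; enzyme-free buffer wells were negative controls.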
FEN1 inh – blocks human flap endonuclease 1 | 0.35% of 390,000 active | P39748 | Potency, µM (series often up to 114 µM), hits mostly inhibitors | Recombinant FEN1 flap cleavage, fluorescence, 15 min; note: nearly all actives have a fitted effect of over 65% in size
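Compounds are tested as a concentration series against 10 nM FEN1; after a 15 min room-temperature preincubation, 50 nM substrate starts cleavage, with plate reads at 0 and 15 min. Normalized responses are fitted by a Hill equation.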
WRN helicase inh-1 – inhibitors of human WRN helicase. AID 651768. WRN helicase unwinding, fluorescent forked duplex, kinetic. Potency, µM (top dose mostly 114 µM), usual class: inhibitors. 0.46% of 360,000 active. Q14191; note: nearly all actives have a fitted effect of over 55% in size
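Screening of the MLSMR collection measured strand separation of a quenched forked DNA duplex (100 nM) by 20 nM WRN with 2 mM ATP, all final. Compounds were preincubated with enzyme 15 min at room temperature.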
WRN helicase inh-2 – WRN helicase inhibition, cherry-pick retest; shares compounds with WRN helicase inh-1; WRN helicase DNA unwinding, fluorescence kinetic; Potency, µM (titrated, usually from 57.1 µM), most hits filed as inhibitors; 63% of 610 active; AID 720497; note: nearly all actives have a fitted effect of over 65% in size
TO DNA binding – counter-screen for WRN helicase inhibitors: DNA binding; shares compounds with WRN helicase inh-1; thiazole orange DNA binding displacement, fluorescence; Potency, µM (highest dose often 57.1 µM), usual class: inhibitors; 10% of 610 active; AID 720499;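 note: drop in dye fluorescence marks compound binding to DNA; nearly all actives have a fitted effect of over 60% in size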
BLM counter – BLM helicase inhibition, WRN selectivity check. shares compounds with WRN helicase inh-1. Recombinant BLM helicase DNA unwinding, red fluorescence. Potency, µM (doses to about 57.1 µM), actives largely listed as inhibitors. 60% of 610 active; note: nearly all actives have a fitted effect of over 60% in size
Numbers stand for hits; i = inactive; ? = inconclusive; nt = no result shown. Compounds with a hit are over-represented: about 2.4% of the library has one in this group of screens. Calls come from the whole dose curve; as a rule, active = well fitted curve in the direction sought with a large enough effect; inconclusive = small, poorly fitted or top-dose-only effect, or another doubt; inactive = no such curve, though single readings can be large; an effect the other way counts as inactive or inconclusive.

SMILES	Pol beta inh	Pol kappa inh	Pol eta inh	POLI inh	FEN1 inh	WRN helicase inh-1	WRN helicase inh-2	TO DNA binding	BLM counter
CCCCNC(C(=O)Nc1ccc([N+](=O)[O-])cc1Br)c1ccccc1 (configuration not stated)	i	i	i	?	i	?	i	i	i
CC1=C(C(=O)N2CCOCC2)CC(CC(=O)NC(c2ccccc2)c2ccccc2)C(=O)N1CCCN1CCCC1=O (configuration not stated)	nt	nt	i	nt	nt	i	nt	nt	nt
Cc1ccc2nc(NC(=O)c3cc(=O)c4cc(Cl)ccc4o3)sc2c1	i	i	i	i	i	nt	nt	nt	nt
N=C(N)c1ccc(N=Nc2c(O)ccc3c2[nH]c2ccccc23)cc1	nt	79.4µM	39.8µM	i	28.2µM	11.2µM	8.57µM	24.1µM	19.2µM
COc1cc(/C=C/c2ccnc3ccccc23)cc(OC)c1OC	nt	i	nt	i	?	nt	nt	nt	nt
O=C(NCCc1ccccc1)c1ccc(Cn2c(=O)c3cccn3c3cccnc32)cc1	i	i	i	i	i	nt	nt	nt	nt
CCCN1C(=O)/C(=C\C=C2/Sc3ccccc3N2CC)SC1=S	i	nt	nt	nt	nt	nt	nt	nt	nt
Cc1nn(-c2ccccc2)c2nc(=O)n(-c3ccccc3)cc12	i	i	i	?	i	?	i	i	i
CC1(C)OC(=O)C(=Cc2ccc(-c3ccc(S(N)(=O)=O)cc3)o2)C(=O)O1	i	?	50.1µM	?	i	?	?	i	?
Cc1cccc(C(=O)N2CCc3cc(CNS(=O)(=O)c4ccc(F)c(Cl)c4)ccc32)c1	i	i	i	i	i	nt	nt	nt	nt
Cn1nc(-c2ccc(OCC(=O)Nc3ccccc3)cc2)c2ccccc2c1=O	i	i	i	i	i	i	nt	nt	nt
CCOc1cccc(CNc2ccc(O)cc2)c1OCc1ccc(Cl)cc1Cl	i	i	?	3.2µM	i	?	i	i	?
CCC1=Nc2cc(C(=O)NC(C)c3ccccc3)ccc2Sc2ccc(Cl)cc21 (configuration not stated)	i	i	i	i	i	nt	nt	nt	nt
CCc1nnc(NS(=O)(=O)c2ccc(N/C=C\C(=O)c3cccc4ccccc34)cc2)s1	i	i	44.7µM	i	i	26.7µM	24.1µM	i	27.1µM

Compound activity deposited in PubChem by National Center for Advancing Translational Sciences (NCATS).
